The source of these data is PubChem BioAssay (NCATS).

Results filed as inconclusive are left out. Activity calls are given as the source filed them. Unless noted, the call rests on the fitted dose curve; in most records, active means well fitted curve in the direction sought with a large enough effect; inconclusive means small, poorly fitted or top-dose-only effect, or another doubt; inactive means no such curve, though single readings can be large; an effect the other way counts as inactive or inconclusive.

For experiment [1], the target named is Cytochrome P450 3A4 (Homo sapiens) (UniProt P08684). The experiment can be described thus: qHTS for inhibitors of CYP3A4 against the NCATS DSHEA and TCM libraries (AID 1919971).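 Further: on the % scale 0 is the no-effect control and ±100 the full control effect; inhibition lowers luminescence from luciferin made by CYP3A4.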 In a few lines: (§1)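 Substances were tested against enzyme with a pro-luciferin substrate; minus-enzyme wells served as background. After NADPH-initiated oxidation (30-45 min, RT), light was generated with P450-Glo reagent.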
Sequence of Cytochrome P450 3A4 (Homo sapiens) (P08684 whole entry, looked up): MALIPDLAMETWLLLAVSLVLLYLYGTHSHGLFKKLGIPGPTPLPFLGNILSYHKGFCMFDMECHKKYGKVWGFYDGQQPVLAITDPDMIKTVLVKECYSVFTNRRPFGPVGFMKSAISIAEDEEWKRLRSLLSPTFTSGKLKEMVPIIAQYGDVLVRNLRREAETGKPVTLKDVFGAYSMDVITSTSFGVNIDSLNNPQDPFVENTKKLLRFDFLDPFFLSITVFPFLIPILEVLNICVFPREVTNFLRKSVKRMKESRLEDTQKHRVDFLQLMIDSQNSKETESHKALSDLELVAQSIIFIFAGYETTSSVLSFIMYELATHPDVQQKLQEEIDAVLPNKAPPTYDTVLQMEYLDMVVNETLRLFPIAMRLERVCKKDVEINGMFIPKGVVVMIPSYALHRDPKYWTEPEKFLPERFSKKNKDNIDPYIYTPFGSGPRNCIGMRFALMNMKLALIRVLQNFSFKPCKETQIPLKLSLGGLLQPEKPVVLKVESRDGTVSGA

Experiment [2] addresses Cytochrome P450 2D6 (Homo sapiens) (UniProt P10635). Kind of experiment: qHTS for inhibitors of CYP2D6 against the NCATS DSHEA and TCM libraries (AID 1919972). Further: on the % scale 0 is the no-effect control and ±100 the full control effect. The method in brief:
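qHTS, concentration–response format with most substances from 19.5 nM. CYP2D6 + pro-luciferin substrate, 15 min with compound, then 1x NADPH regen, 30–45 min RT dark. Glo detection 30 min, luminescence. Quinidine control.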

In experiment [3] the target is Cytochrome P450 2C9 (Homo sapiens) (UniProt P11712). The experiment can be described thus: qHTS for inhibitors of CYP2C9 against the NCATS DSHEA and TCM libraries (AID 1919973).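 Further: luminogenic pro-luciferin CYP2C9 substrate turned into luciferin with NADPH regeneration; on the % scale 0 is the no-effect control and ±100 the full control effect.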 The method in brief:
as §1
For orientation: In qHTS, concentration-response curves come from the screen itself.

Experiment [4] concerns the target Cytochrome P450 2C19 (Homo sapiens) (UniProt P33261). Kind of experiment: qHTS for inhibitors of CYP2C19 against the NCATS DSHEA and TCM libraries (AID 1919974).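 Further: luminescence from luciferin released by CYP2C19 oxidation of a pro-luciferin substrate; on the % scale 0 is the no-effect control and ±100 the full control effect.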 In a few lines: as §1
The nature of experiment [5]: KB-3-1 P-gp reporter qHTS against the NCATS DSHEA and TCM libraries (AID 1919975). Further: 0% is about no effect. The method in brief:
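Parental KB-3-1 human cervical adenocarcinoma cells (500 cells/well, DMEM + 10% FBS) were treated with substances for ~72 h at 37C; viability was read by CellTiter-Glo luminescence.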

For experiment [6], the target named is Cytochrome P450 1A2 (Homo sapiens) (UniProt P05177). Kind of experiment: qHTS for inhibitors of CYPIA2 against the NCATS DSHEA and TCM libraries (AID 1919976). Further: on the % scale 0 is the no-effect control and ±100 the full control effect. In a few lines:
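Luminescence read-out: pro-luciferin converted to D-luciferin by CYP1A2, detected with P450-Glo reagent after 30 min RT. Enzyme plus substrate got compounds for 15 min RT; NADPH regeneration solution (final 1x) started a 30-45 min reaction, light-protected.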

Experiment [7] in a line: qHTS Counterscreen for compound interference against the NCATS DSHEA and TCM libraries (AID 1919978). Further: % of control where 0% means no effect. The settings on record: firefly luciferase detection reagent interference, luminescence. The method in brief: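 D-luciferin (1 uM final) or 100 mM potassium phosphate buffer alone was preincubated 15 min at RT with compounds (19.5 nM to 39.8 uM final). Luciferin detection reagent was then added and luminescence read after 30 min at RT.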

Experiment [8] is described as follows: Dual reporter qHTS for agonist of Pregnane X Receptor (hPXR) against the NCATS DSHEA and TCM libraries: Fluorescence readout (AID 1920058). Further: 0% is about no effect. The method in brief:
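Fluorescence read-out for cell viability: CellTiter-Fluor, 1 h at 37 °C, Ex/Em 405/540 nm. This followed ~24 h treatment of hPXR-Luc HepG2 cells with substances in agonist mode.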

Experiment [9] has as its target Nuclear receptor subfamily 1 group I member 2 (Homo sapiens) (UniProt O75469). The experiment can be described thus: Dual reporter qHTS for agonist of Pregnane X Receptor (hPXR) against the NCATS DSHEA and TCM libraries: Luminescence readout (AID 1920059). Further: 0% is about no effect. The method in brief:
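hPXR-LucHepG2 cells in phenol red-free DMEM with 5% charcoal-stripped FBS, 2000 cells/well, attached 5 h, then exposed 24 h at 37C to compounds; rifampicin as positive agonist control (2.8 nM–92 uM). Luciferase luminescence read.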

Experiment [10] has the same target. Kind of experiment: Dual reporter qHTS for antagonist of Pregnane X Receptor (hPXR) against the NCATS DSHEA and TCM libraries: Luminescence Readout (AID 1920060).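 Further: HepG2 cells carrying hPXR luciferase reporter stimulated with rifampicin at 2 µM; 0% is about no effect.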 In a few lines: (§2)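 HepG2 hPXR-Luc, 2000 cells/well, charcoal-stripped FBS medium; 5 h attach; RIF 2 uM final; 24 h 37C/5% CO2; CellTiter-Fluor 1 h, fluor 405/540; ONE-Glo 30 min RT, lum.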
Experiment [11] in a line: Dual reporter qHTS for antagonist of Pregnane X Receptor (hPXR) against the NCATS DSHEA and TCM libraries: Fluorescence Readout (AID 1920061). Further: 0% is about no effect. In a few lines: as §2
Experiment [12] is described as follows: qHTS profiling for inhibitors of Plasmodium falciparum proliferation (AID 504749). Further: potency means the concentration at half of the fitted maximal effect.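 On activity, negative = inhibition: 0% = DMSO vehicle and full inhibition = artemisinin control.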 On all read-outs here: nearly all actives have a fitted effect of over 60% in size. The settings on record: P. falciparum in erythrocytes, SYBR Green DNA, 72 h; for activity, negative = inhibition: at 28.7 µM (top of the series). The method in brief:
(§3)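 Fluorescence of SYBR Green-bound parasite DNA, read at 485/535 nm, served as the growth measure. Infected erythrocytes were cultured with compound 72 h; artemisinin (0.29 uM) and DMSO wells defined the normalization range.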

The test system of another experiment is 3D7. The description is as above. The following applies: P. falciparum in erythrocytes, SYBR Green DNA, 72 h; series mostly up to 28.7 µM. In a few lines:
as §3

In the next experiment the test system is 7G8. Described as above. The following applies: P. falciparum in erythrocytes, SYBR Green DNA, 72 h; series mostly up to 28.7 µM. In a few lines: as §3
The subject of another experiment is AA1029. Described as above. The settings on record: P. falciparum in erythrocytes, SYBR Green DNA, 72 h; series mostly up to 28.7 µM. In a few lines: as §3
The subject of a further experiment is AS120. Described as above. The following applies: P. falciparum in erythrocytes, SYBR Green DNA, 72 h; series mostly up to 28.7 µM. In a few lines: as §3
The nature of experiment [13]: qHTS drug screen for cell cycle checkpoint inhibitors in PARPi-resistant BRCA-mutant ovarian cancer cell lines. (AID 1963452; calls by dose curve). The settings on record: PEO1/OlaR viability, CellTiter-Glo luminescence, 96 h, stronger effect = lower value. In a few lines:
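PEO1, PEO4 and PEO1/OlaR ovarian cancer cells, 600 per well, exposed 96 h at 37C to a dilution series. Viability read by CellTiter-Glo luminescence, normalized to DMSO and empty wells; activity summarized as Z-AUC.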

Experiment [14] is described as follows: Primary fluorescence-based thiol-reactive (MSTI) qHTS assay for identification of artifact compounds. (AID 1845221).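 Further: thiol-reactive compounds lower the probe fluorescence signal; nearly all actives have a fitted effect of over 65% in size.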 In a few lines:
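One-hour, room-temperature, dark incubation of compound with 4 uM MSTI in PBS (pH 7.4, 2% DMSO) precedes a fluorescence read at 525 nm excitation, 598 nm emission; Hill-equation fitting yields concentration-response values.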

Experiment [15] has as its system Nanoluciferase (engineered Oplophorus gracilirostris luciferase). The experiment can be described thus: Primary Nanoluciferase (NLuc) qHTS assay for identification of artifact compounds. (AID 1845222).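 Further: NLuc secreted into diluted conditioned medium of S16 cells; 0% = DMSO and -100% = no enzyme.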 In a few lines:
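Using secreted nanoluciferase in S16 culture medium (0.22 um filtered, 1:55 dilution), compounds were preincubated 15 min at RT. Signal was generated with Nano-Glo reagent (1:100) over 5 min.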

A short description of experiment [16]: Primary redox qHTS assay for identification of artifact compounds. (AID 1845223).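 Further: 0% = DMSO and 100% = reference compound.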 In a few lines:
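Redox-cycling detection via DTT (250 uM final) oxidation coupled to Amplex Red (25 uM)/HRP (250 mU/mL) in HBSS. 15 min preincubation plus 30 min after DTT, room temperature. Ex/Em 525/598 nm; 4-parameter Hill fit against DMSO and 10 uM DA3003.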

The mark [17] stands for this setting: measured here: PEO1 parental Z-AUC.

Sequence of Nuclear receptor subfamily 1 group I member 2 (Homo sapiens) (O75469 whole entry, looked up): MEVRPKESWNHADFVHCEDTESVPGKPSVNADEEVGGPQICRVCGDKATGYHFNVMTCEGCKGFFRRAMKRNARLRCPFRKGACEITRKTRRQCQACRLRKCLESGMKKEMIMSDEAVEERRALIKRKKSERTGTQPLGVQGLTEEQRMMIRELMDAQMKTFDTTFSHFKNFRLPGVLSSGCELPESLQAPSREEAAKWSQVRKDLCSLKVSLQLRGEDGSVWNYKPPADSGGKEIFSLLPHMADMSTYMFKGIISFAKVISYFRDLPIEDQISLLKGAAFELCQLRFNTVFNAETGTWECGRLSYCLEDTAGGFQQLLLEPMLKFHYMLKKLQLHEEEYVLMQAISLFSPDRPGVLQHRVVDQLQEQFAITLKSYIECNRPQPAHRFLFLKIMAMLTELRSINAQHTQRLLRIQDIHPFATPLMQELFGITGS
Sequence of Cytochrome P450 2C19 (Homo sapiens) (P33261 whole entry, looked up): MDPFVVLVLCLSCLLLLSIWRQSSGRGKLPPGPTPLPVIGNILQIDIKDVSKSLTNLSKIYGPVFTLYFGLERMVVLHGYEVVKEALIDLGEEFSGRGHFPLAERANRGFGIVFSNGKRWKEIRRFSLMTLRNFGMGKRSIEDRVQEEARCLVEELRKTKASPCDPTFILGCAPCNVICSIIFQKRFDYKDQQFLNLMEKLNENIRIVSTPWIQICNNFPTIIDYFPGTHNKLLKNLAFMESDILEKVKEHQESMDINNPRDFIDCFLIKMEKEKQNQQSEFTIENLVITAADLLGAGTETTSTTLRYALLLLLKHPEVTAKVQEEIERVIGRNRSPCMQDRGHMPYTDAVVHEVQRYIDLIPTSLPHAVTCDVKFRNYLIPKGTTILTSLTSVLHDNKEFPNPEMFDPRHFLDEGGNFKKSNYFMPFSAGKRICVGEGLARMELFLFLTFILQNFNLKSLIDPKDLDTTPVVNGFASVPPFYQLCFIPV
Sequence of Cytochrome P450 2C9 (Homo sapiens) (P11712 whole entry, looked up): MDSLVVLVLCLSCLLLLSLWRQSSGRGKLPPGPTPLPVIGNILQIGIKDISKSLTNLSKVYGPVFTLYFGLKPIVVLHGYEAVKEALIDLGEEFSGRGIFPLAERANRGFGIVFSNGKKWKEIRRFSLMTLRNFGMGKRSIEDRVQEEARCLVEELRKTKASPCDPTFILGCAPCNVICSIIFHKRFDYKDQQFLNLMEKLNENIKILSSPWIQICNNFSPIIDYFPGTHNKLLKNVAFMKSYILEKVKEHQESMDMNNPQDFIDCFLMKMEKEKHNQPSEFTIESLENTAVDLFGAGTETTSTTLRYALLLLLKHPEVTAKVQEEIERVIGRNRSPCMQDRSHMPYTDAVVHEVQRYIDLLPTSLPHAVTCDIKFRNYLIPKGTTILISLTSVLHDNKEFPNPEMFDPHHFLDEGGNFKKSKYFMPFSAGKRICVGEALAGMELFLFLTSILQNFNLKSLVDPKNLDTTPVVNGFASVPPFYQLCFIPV
Sequence of Cytochrome P450 1A2 (Homo sapiens) (P05177 whole entry, looked up): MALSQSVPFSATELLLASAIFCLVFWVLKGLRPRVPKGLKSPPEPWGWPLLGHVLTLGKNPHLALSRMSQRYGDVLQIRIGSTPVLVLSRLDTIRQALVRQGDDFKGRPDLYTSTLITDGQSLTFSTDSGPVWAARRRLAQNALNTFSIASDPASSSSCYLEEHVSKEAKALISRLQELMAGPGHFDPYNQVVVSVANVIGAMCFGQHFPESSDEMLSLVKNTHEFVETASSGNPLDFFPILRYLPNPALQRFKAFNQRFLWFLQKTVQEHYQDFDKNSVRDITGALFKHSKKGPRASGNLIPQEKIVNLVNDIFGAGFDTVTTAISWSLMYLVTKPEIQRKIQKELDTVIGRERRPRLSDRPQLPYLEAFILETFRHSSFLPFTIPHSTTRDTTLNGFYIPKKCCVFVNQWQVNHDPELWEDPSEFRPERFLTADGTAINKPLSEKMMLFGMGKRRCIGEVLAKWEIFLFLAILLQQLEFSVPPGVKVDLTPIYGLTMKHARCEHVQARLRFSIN
Sequence of Cytochrome P450 2D6 (Homo sapiens) (P10635 whole entry, looked up): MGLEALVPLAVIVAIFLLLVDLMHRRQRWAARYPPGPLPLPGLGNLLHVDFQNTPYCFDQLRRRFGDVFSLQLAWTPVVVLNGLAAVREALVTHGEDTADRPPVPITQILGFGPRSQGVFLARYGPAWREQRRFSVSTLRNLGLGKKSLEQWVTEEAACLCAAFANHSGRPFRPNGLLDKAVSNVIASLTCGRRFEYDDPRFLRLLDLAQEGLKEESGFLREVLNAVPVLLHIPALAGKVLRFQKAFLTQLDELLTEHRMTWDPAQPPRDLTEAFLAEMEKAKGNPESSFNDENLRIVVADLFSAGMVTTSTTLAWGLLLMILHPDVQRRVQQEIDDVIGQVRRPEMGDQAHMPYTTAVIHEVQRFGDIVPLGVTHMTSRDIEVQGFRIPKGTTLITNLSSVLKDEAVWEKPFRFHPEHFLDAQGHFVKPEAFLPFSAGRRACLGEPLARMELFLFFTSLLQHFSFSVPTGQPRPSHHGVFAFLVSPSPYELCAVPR

In the case of `OC1C(O)C(O)C(O)C(O)C1O` (configuration not stated), the result in [1], in experiment [2], in experiment [3], in experiment [4], in experiment [5] and in experiment [6] was inactive. The outcome in experiment [8], in experiment [9], in [10] and in experiment [11] was inactive. In addition, the max response in experiment [7] was 2.31% (inactive). In addition, the activity, negative = inhibition is 1.75% (inactive) in [12] (parasite line A) and 14.4% (inactive) in experiment [12] (parasite line B). For the same compound, the Potency result with 3D7, in the experiment with 7G8, with AA1029 and in the experiment on AS120 was “inactive” throughout.

For the compound `CNCCCCOc1ccccc1Cc1ccccc1`, the activity, negative = inhibition in experiment [12] (parasite line A) was -10.8% (inactive); in experiment [12] (parasite line B), -10.9% (inactive). Moreover, in the experiment on 3D7, the Potency result was “inactive”. In addition, the Potency in the experiment with 7G8 was 6.31 µM (active); in the experiment with AA1029 it was 5.01 µM (active).

Regarding `CCOC(=O)[C@H](CCc1ccccc1)N[C@@H](C)C(=O)N1[C@H](C(=O)O)C[C@@H]2CCC[C@@H]21`, the Z-AUC is -0.637 (inactive) in [13], -0.134 in experiment [13] (setting [17]) and -0.409 in experiment [13] (measured here: PEO4 Z-AUC).

`Clc1cccc(C(c2ccc3nc[nH]c3c2)n2ccnc2)c1` (configuration not stated): the Z-AUC in experiment [13] was -0.1 (inactive); in experiment [13] (setting [17]), 0.0386; in [13] (measured here: PEO4 Z-AUC), 0.19. In addition, the Potency in experiment [12] (parasite line B) was 10 µM (active); in the experiment on 3D7, 11.2 µM (active); in the experiment on 7G8 it was 5.01 µM (active); with AS120, 11.2 µM (active).

`O=C1[C@H](CC[C@H](O)c2ccc(F)cc2)[C@@H](c2ccc(O)cc2)N1c1ccc(F)cc1`: the compound was classed as inactive in [14], in experiment [15] and in [16]. Besides, the Z-AUC in experiment [13] is 1.11 (inactive); in experiment [13] (setting [17]) it was 1.08; in [13] (measured here: PEO4 Z-AUC), 1.08.

Consider `CCOc1ccccc1C(N)=O`, for which the results for the activity, negative = inhibition in experiment [12] (parasite line A) and in experiment [12] (parasite line B) were -8% (inactive) and 15.4% (inactive), respectively. In addition, the Potency result in the experiment with 3D7, in the experiment with 7G8, in the experiment on AA1029 and in the experiment on AS120 was “inactive” each time.

Consider `C=C[C@H]1CN2CC[C@H]1C[C@@H]2[C@@H](O)c1ccnc2ccc(OC)cc12`, for which the Z-AUC was -0.544 (inactive) in [13], -0.182 in experiment [13] (setting [17]) and -0.0481 in [13] (measured here: PEO4 Z-AUC).

With `COc1cc([C@H]2Oc3cc([C@H]4Oc5cc(O)cc(O)c5C(=O)[C@@H]4O)ccc3O[C@@H]2CO)ccc1O`, the Z-AUC in experiment [13] was 1.43 (inactive); in experiment [13] (setting [17]) it was 1.29; in experiment [13] (measured here: PEO4 Z-AUC), 0.956. Also, the activity, negative = inhibition is -10.1% (inactive) in [12] (parasite line A) and -14.4% (inactive) in experiment [12] (parasite line B). The Potency entry with 3D7 and in the experiment with AA1029 was “inactive” each time. Also, the Potency in the experiment on 7G8 was 11.2 µM (active).

Take `C#C[C@]1(O)CC[C@H]2[C@@H]3[C@H](C)CC4=C(CCC(=O)C4)[C@H]3CC[C@@]21C`: the Z-AUC in experiment [13] was -1.06 (inactive); in [13] (setting [17]), -0.281; in [13] (measured here: PEO4 Z-AUC), 0.766.

Take `C#C[C@]1(O)CC[C@H]2[C@@H]3CCc4cc(OC)ccc4[C@H]3CC[C@@]21C`: the Z-AUC is 1.12 (inactive) in experiment [13], 0.901 in experiment [13] (setting [17]) and 1.32 in experiment [13] (measured here: PEO4 Z-AUC). In addition, the results for the activity, negative = inhibition in experiment [12] (parasite line A) and in [12] (parasite line B) were 1.32% (inactive) and 15.1% (inactive), respectively. The Potency entry with 3D7, in the experiment with 7G8, in the experiment on AA1029 and in the experiment on AS120 was “inactive” in each case.
